Reference: article PMC7862700, “An all-to-all approach to the identification of sequence-specific readers for epigenetic DNA modifications on cytosine”

Tests used:
Experiment in all cases: DAPPL (digital affinity profiling via proximity ligation, sequencing); 10 mM Tris-HCl pH 7.5, 50 mM NaCl, 1 mM DTT, 4% glycerol, room temperature, 30 min; GST-TFs on glutathione beads, 16-mer random dsDNA library, 0.1% formaldehyde crosslink after washing; high values mean tight binding
Settings in all cases: protein: recombinant; tags: N-terminal GST; dsDNA, one strand shown
[1] = biological target: T1, FLI1 (Homo sapiens, UniProt Q01543 1-452)
T1 sequence: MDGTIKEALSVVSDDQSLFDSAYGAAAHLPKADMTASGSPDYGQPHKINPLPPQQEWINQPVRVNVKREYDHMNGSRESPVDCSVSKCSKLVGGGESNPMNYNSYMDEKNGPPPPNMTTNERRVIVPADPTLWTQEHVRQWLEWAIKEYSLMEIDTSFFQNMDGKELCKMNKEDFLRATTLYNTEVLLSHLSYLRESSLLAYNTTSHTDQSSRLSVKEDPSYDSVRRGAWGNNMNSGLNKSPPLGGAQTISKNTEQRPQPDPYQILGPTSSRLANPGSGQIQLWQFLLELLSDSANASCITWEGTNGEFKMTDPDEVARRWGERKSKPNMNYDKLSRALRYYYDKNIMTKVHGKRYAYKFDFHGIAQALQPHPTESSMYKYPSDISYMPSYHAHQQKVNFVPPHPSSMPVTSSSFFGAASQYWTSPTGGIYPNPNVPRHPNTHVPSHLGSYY
Summary of the method: (§1)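 Beads coated with glutathione captured GST-fused human transcription factors that had been expressed in yeast, and the factors were then given DNA barcodes and pooled with a tag-only sample. The pools were incubated with 200 nmole of a random double-stranded 16-mer DNA library in Tris/NaCl/DTT/glycerol buffer for 30 min at room temperature, washed, crosslinked with 0.1% formaldehyde and proximity-ligated with BsaI/T4 ligase at 37 °C for 1 h. PCR amplification and Illumina NextSeq500 sequencing came last. Binding signal is each hexamer's read frequency for a factor divided by its frequency for the tag-only sample.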

[2] = biological target: T2, ELK1 (Homo sapiens, UniProt P19419 1-428)
T2 sequence: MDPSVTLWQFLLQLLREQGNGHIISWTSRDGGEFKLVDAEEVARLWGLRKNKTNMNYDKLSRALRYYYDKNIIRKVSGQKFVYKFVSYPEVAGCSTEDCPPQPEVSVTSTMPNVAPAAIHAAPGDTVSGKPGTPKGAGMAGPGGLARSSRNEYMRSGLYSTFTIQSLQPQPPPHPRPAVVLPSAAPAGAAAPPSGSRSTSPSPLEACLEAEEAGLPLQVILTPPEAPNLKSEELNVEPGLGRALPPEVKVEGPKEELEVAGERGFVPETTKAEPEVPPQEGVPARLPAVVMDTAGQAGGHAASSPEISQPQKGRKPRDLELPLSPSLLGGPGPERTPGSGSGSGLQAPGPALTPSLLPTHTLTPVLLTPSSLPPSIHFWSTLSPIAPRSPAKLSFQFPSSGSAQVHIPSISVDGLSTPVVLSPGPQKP
Summary of the method: as §1

[3] = biological target: T3, GABPA (Homo sapiens, UniProt Q06546 1-454)
T3 sequence: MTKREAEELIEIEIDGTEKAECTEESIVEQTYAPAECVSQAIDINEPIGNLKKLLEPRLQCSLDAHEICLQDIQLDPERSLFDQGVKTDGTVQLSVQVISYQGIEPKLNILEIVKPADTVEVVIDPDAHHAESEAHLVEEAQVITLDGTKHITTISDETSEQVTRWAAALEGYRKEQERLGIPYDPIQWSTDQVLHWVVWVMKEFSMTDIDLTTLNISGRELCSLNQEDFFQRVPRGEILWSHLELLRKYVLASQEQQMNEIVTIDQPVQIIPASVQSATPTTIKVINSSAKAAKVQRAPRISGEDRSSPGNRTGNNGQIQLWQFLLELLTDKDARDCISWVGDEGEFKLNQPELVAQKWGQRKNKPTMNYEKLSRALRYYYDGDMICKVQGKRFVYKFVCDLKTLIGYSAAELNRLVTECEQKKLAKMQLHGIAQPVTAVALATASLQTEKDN
Summary of the method: as §1

[4] = biological target: T4, ERG (Homo sapiens, UniProt P11308 1-479)
T4 sequence: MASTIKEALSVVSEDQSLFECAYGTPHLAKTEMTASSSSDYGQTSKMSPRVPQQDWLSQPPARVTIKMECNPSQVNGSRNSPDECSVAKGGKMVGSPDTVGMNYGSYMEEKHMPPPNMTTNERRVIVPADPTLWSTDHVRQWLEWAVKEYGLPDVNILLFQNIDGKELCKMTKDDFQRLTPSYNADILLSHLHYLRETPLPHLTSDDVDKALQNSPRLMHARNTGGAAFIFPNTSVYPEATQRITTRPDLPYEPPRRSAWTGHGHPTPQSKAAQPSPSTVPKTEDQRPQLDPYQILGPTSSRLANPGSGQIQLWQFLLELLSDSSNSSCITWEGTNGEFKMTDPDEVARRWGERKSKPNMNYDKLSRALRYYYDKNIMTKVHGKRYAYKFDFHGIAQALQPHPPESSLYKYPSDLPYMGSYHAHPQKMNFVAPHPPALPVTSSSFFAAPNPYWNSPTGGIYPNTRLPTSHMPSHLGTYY
Summary of the method: as §1

[5] = biological target: ELF1 (Homo sapiens, UniProt P32519 1-619)
Sequence of ELF1 (P32519 whole entry): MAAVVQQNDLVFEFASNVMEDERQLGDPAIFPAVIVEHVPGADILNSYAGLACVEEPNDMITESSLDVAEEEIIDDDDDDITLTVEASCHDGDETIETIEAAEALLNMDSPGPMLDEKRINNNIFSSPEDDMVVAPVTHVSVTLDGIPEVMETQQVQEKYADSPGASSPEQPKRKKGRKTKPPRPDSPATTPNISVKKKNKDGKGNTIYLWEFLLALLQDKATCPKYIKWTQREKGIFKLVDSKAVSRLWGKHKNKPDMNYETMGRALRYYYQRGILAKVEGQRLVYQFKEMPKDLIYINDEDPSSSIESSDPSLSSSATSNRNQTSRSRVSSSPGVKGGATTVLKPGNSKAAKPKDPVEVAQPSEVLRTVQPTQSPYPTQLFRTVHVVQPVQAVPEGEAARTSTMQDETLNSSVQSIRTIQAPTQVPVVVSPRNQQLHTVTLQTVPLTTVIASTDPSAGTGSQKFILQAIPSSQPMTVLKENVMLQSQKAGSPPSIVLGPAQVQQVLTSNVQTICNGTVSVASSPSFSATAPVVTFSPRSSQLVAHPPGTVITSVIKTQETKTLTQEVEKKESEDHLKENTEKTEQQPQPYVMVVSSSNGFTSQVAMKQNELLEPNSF
Summary of the method: as §1

[6] = biological target: T5, EHF (Homo sapiens, UniProt Q9NZC4 1-300)
T5 sequence: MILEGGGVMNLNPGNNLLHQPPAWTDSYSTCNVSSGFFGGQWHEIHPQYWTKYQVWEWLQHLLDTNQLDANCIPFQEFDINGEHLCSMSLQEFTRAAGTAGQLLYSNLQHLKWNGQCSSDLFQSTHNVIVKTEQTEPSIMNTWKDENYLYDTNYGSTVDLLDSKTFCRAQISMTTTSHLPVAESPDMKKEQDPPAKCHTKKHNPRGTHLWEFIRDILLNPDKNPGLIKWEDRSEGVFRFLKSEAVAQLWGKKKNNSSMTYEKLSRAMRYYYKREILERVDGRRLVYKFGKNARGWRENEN
Summary of the method: as §1

[7] = biological target: SPI1 (Homo sapiens, UniProt P17947 1-270)
Summary of the method: as §1

[8] = biological target: SPIB (Homo sapiens, UniProt Q01892 1-262)
Sequence of SPIB (Q01892 whole entry): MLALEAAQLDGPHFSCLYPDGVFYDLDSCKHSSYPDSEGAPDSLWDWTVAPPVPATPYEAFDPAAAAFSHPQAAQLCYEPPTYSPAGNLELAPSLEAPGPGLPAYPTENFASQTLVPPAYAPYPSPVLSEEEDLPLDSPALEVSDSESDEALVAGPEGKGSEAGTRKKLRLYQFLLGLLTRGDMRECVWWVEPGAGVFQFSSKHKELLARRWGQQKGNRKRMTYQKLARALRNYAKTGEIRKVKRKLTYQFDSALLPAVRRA
Summary of the method: as §1

[9] = biological target: T6, ELK3 (Homo sapiens, UniProt P41970 1-407)
T6 sequence: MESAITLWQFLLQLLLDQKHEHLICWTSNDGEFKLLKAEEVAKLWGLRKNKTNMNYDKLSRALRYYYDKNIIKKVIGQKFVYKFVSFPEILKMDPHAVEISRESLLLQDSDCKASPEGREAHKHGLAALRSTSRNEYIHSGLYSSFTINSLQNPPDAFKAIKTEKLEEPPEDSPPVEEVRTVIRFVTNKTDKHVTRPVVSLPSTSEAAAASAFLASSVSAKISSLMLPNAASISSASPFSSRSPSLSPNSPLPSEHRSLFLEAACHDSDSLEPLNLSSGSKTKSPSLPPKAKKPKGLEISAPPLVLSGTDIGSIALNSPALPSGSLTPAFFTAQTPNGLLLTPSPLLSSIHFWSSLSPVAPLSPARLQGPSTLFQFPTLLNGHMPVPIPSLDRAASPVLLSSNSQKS
Summary of the method: as §1

Sequence | binding signal [1] | binding signal [2] | binding signal [3] | binding signal [4] | binding signal [5] | binding signal [6] | binding signal [7] | binding signal [8] | binding signal [9]
AACAAC | 1.24 fold enrichment (6-mer frequency, TF over GST control) | 1.31 fold enrichment (6-mer frequency, TF over GST control) | 1.24 fold enrichment (6-mer frequency, TF over GST control) | 1.29 fold enrichment (6-mer frequency, TF over GST control) | 1.3 fold enrichment (6-mer frequency, TF over GST control) | 1.29 fold enrichment (6-mer frequency, TF over GST control) | 1.3 fold enrichment (6-mer frequency, TF over GST control) | 1.23 fold enrichment (6-mer frequency, TF over GST control) | 1.34 fold enrichment (6-mer frequency, TF over GST control)
ACGTCC | 1.59 fold enrichment (6-mer frequency, TF over GST control) | 1.58 fold enrichment (6-mer frequency, TF over GST control) | 1.61 fold enrichment (6-mer frequency, TF over GST control) | 1.67 fold enrichment (6-mer frequency, TF over GST control) | 1.55 fold enrichment (6-mer frequency, TF over GST control) | 1.63 fold enrichment (6-mer frequency, TF over GST control) | 1.49 fold enrichment (6-mer frequency, TF over GST control) | 1.72 fold enrichment (6-mer frequency, TF over GST control) | 1.85 fold enrichment (6-mer frequency, TF over GST control)
GCACTT | 1.61 fold enrichment (6-mer frequency, TF over GST control) | 2 fold enrichment (6-mer frequency, TF over GST control) | 1.87 fold enrichment (6-mer frequency, TF over GST control) | 1.93 fold enrichment (6-mer frequency, TF over GST control) | 1.77 fold enrichment (6-mer frequency, TF over GST control) | 1.79 fold enrichment (6-mer frequency, TF over GST control) | 2.23 fold enrichment (6-mer frequency, TF over GST control) | 1.7 fold enrichment (6-mer frequency, TF over GST control) | 1.99 fold enrichment (6-mer frequency, TF over GST control)
TAACCT | 1.2 fold enrichment (6-mer frequency, TF over GST control) | 1.32 fold enrichment (6-mer frequency, TF over GST control) | 1.35 fold enrichment (6-mer frequency, TF over GST control) | 1.12 fold enrichment (6-mer frequency, TF over GST control) | 1.35 fold enrichment (6-mer frequency, TF over GST control) | 1.29 fold enrichment (6-mer frequency, TF over GST control) | 1.29 fold enrichment (6-mer frequency, TF over GST control) | 1.31 fold enrichment (6-mer frequency, TF over GST control) | 1.43 fold enrichment (6-mer frequency, TF over GST control)
